Data reported in PubChem BioAssay (NCI).
About 79,000 compounds went through this panel and 15% of them were active in at least one assay; those are over-represented in the sample as a whole. A number with no mark means an inactive call. Activity calls are given as the source filed them. No stated cut-off is given here; in the data, active means growth inhibition above about 70%; inactive means the rest.

Experiments:
[1] = NCI Yeast Anticancer Drug Screen. Data for the rad52 strain (AID 147);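 further: 0% = growth of vehicle-treated control cultures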; conditions: S. cerevisiae rad52 mutant growth inhibition, hits give high values
Outline: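 Here a repair-compromised yeast strain receives each compound; its growth is then quantified and normalised to vehicle-only controls.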

[2] = NCI Yeast Anticancer Drug Screen. Data for the wt1 strain (AID 149);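 further: 0% = growth of vehicle-treated wt1 cultures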; conditions: S. cerevisiae wt1 strain (SPY 50644) growth inhibition, hits give high values
Outline: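 Yeast wt1 strain exposed to compounds; growth inhibition measured relative to vehicle-treated controls.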

[3] = NCI Yeast Anticancer Drug Screen. Data for the rad50EPP+ strain (AID 151);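 further: 0% = growth of vehicle-treated control cultures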; conditions: S. cerevisiae rad50 mutant strain, hits give high values
Outline: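 Read-out is yeast growth inhibition relative to vehicle; cells used were the rad50EPP+ strain.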

[4] = NCI Yeast Anticancer Drug Screen. Data for the mgt1 strain (AID 153); conditions: S. cerevisiae mgt1 mutant growth inhibition, hits give high values
Outline: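 Measured: inhibition of mgt1 yeast growth by compound, normalized to vehicle-treated cultures.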

[5] = NCI Yeast Anticancer Drug Screen. Data for the rad50 strain (AID 155);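 further: 0% = growth of vehicle-only cultures of the same strain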; conditions: S. cerevisiae rad50 strain growth inhibition, hits give high values
Outline: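 Yeast carrying a defined DNA repair defect were exposed to test compounds, and growth was compared with vehicle-treated controls to give percent inhibition.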

[6] = NCI Yeast Anticancer Drug Screen. Data for the mec2-1 strain (AID 157); conditions: S. cerevisiae mec2-1 strain, hits give high values
Outline: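 Using mec2-1 yeast: add compound, measure growth, express inhibition versus vehicle-treated cultures.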

[7] = NCI Yeast Anticancer Drug Screen. Data for the rad14 strain (AID 159);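 further: 0% = growth of vehicle-treated control cultures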; conditions: S. cerevisiae rad14 strain growth inhibition, hits give high values
Outline: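 Yeast cells carrying a defined DNA-repair defect were exposed to compounds, and growth inhibition was calculated relative to vehicle-treated control cultures.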

[8] = NCI Yeast Anticancer Drug Screen. Data for the sgs1 mgt1 strain (AID 161);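 further: 0% = growth of cultures given vehicle only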; conditions: S. cerevisiae sgs1 mgt1 strain, hits give high values
Outline: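 Growth of a repair-deficient yeast mutant was monitored after compound treatment and expressed as inhibition relative to vehicle-treated cultures.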

[9] = NCI Yeast Anticancer Drug Screen. Data for the CLN2oe strain (AID 163);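 further: 0% = growth of vehicle-only control cultures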; conditions: S. cerevisiae CLN2oe strain, hits give high values
Outline: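 Whole-cell yeast growth assay. A strain engineered for altered cell-cycle control received compound, and inhibition relative to vehicle-treated cultures was recorded.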

[10] = NCI Yeast Anticancer Drug Screen. Data for the cln2 rad14 strain (AID 165);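 further: 0% = growth equal to vehicle treated cultures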; conditions: S. cerevisiae cln2 rad14 strain, hits give high values
Outline: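 Yeast strain cln2 rad14, bearing defects in cell cycle control and DNA repair, serves as the test system; values reflect growth inhibition compared with vehicle.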

[11] = NCI Yeast Anticancer Drug Screen. Data for the bub3 strain (AID 167); conditions: S. cerevisiae bub3 mutant strain, hits give high values
Outline: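 Compounds were applied to a genetically altered yeast strain carrying a cell-cycle control defect. Growth inhibition was scored against vehicle-treated controls.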

[12] = NCI Yeast Anticancer Drug Screen. Data for the wt2 strain (AID 169);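 further: 0% = growth of vehicle-treated yeast cultures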; conditions: S. cerevisiae wt2 strain growth inhibition, hits give high values
Outline: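 Treated yeast vs. vehicle-treated yeast: growth inhibition determined.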

[13] = NCI Yeast Anticancer Drug Screen. Data for the mlh1 strain (AID 171);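 further: 0% = growth of vehicle-treated control cultures of the same strain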; conditions: S. cerevisiae mlh1 strain growth inhibition, hits give high values
Outline: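 A yeast strain with a defined genetic lesion serves as the test organism. Cultures receive compound or vehicle, and growth is measured.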

[14] = NCI Yeast Anticancer Drug Screen. Data for the sgs1 strain (AID 173);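 further: 0% = growth of vehicle-only control cultures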; conditions: S. cerevisiae sgs1 mutant, hits give high values
Outline: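 A genetically defined yeast mutant is incubated with the test compound, and its growth is compared to that of the same strain given vehicle.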

[15] = NCI Yeast Anticancer Drug Screen. Data for the mlh1 rad18 strain (AID 175); conditions: S. cerevisiae mlh1 rad18 strain growth inhibition, hits give high values
Outline: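 Steps: expose repair-defective yeast to compound; measure growth; express inhibition against vehicle-treated controls.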

[16] = NCI Yeast Anticancer Drug Screen. Data for the rad18 strain (AID 177); conditions: S. cerevisiae rad18 mutant growth inhibition, hits give high values
Outline: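 Measured value is growth inhibition of a yeast strain bearing a DNA repair alteration, referenced to vehicle-treated cells.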

[17] = at 5.0 µM (retest, dose inferred, filed as 0.5)
[18] = at 50.0 µM (retest, dose inferred, filed as 5.0)

## COc1cc(C2SCC(=O)N2c2nnc(C(F)(F)F)s2)cc(OC)c1OC (stereo unspecified)
[1]; at 1.2 µM
  growth inhibition: -1%
[1]; at 3.7 µM
  growth inhibition: -3%
[1]; at 11.0 µM
  growth inhibition: -2%
[1]; at 33.0 µM
  growth inhibition: -3%
[1]; at 100.0 µM
  growth inhibition: -5%
[2]; at 1.2 µM
  growth inhibition: -84%
[2]; at 3.7 µM
  growth inhibition: -3%
[2]; at 11.0 µM
  growth inhibition: -3%
[2]; at 33.0 µM
  growth inhibition: -1%
[2]; at 100.0 µM
  growth inhibition: -3%
[3]; at 1.2 µM
  growth inhibition: -4%
[3]; at 3.7 µM
  growth inhibition: -2%
[3]; at 11.0 µM
  growth inhibition: 3%
[3]; at 33.0 µM
  growth inhibition: -2%
[3]; at 100.0 µM
  growth inhibition: 0%
[4]; at 1.2 µM
  growth inhibition: -1%
[4]; at 3.7 µM
  growth inhibition: -2%
[4]; at 11.0 µM
  growth inhibition: -5%
[4]; at 33.0 µM
  growth inhibition: -1%
[4]; at 100.0 µM
  growth inhibition: -4%
[5]; at 1.2 µM
  growth inhibition: -1%
[5]; at 3.7 µM
  growth inhibition: -2%
[5]; [17]
  growth inhibition: -5%
[5]; at 11.0 µM
  growth inhibition: -2%
[5]; at 33.0 µM
  growth inhibition: 0%
[5]; [18]
  growth inhibition: -18%
[5]; at 50.0 µM
  growth inhibition: 18.1%
[5]; at 100.0 µM
  growth inhibition: -5%
[6]; at 1.2 µM
  growth inhibition: -4%
[6]; at 3.7 µM
  growth inhibition: 2%
[6]; [17]
  growth inhibition: 0%
[6]; at 11.0 µM
  growth inhibition: 4%
[6]; at 33.0 µM
  growth inhibition: 1%
[6]; [18]
  growth inhibition: -4%
[6]; at 50.0 µM
  growth inhibition: 20.9%
[6]; at 100.0 µM
  growth inhibition: -1%
[7]; at 1.2 µM
  growth inhibition: -2%
[7]; at 3.7 µM
  growth inhibition: -2%
[7]; at 11.0 µM
  growth inhibition: -1%
[7]; at 33.0 µM
  growth inhibition: -2%
[7]; at 100.0 µM
  growth inhibition: -4%
[8]; [17]
  growth inhibition: -4%
[8]; [18]
  growth inhibition: 2%
[8]; at 50.0 µM
  growth inhibition: 0.1%
[9]; at 1.2 µM
  growth inhibition: -7%
[9]; at 3.7 µM
  growth inhibition: 1%
[9]; at 11.0 µM
  growth inhibition: -2%
[9]; at 33.0 µM
  growth inhibition: 0%
[9]; at 100.0 µM
  growth inhibition: -8%
[10]; [17]
  growth inhibition: -7%
[10]; [18]
  growth inhibition: -10%
[10]; at 50.0 µM
  growth inhibition: -12.5%
[11]; at 1.2 µM
  growth inhibition: 6%
[11]; at 3.7 µM
  growth inhibition: 12%
[11]; [17]
  growth inhibition: 31%
[11]; at 11.0 µM
  growth inhibition: 28%
[11]; at 33.0 µM
  growth inhibition: 41%
[11]; [18]
  growth inhibition: 50%
[11]; at 50.0 µM
  growth inhibition: 43.1%
[11]; at 100.0 µM
  growth inhibition: 48%
[12]; at 1.2 µM
  growth inhibition: -2%
[12]; at 3.7 µM
  growth inhibition: -4%
[12]; at 11.0 µM
  growth inhibition: -2%
[12]; at 33.0 µM
  growth inhibition: -4%
[12]; at 100.0 µM
  growth inhibition: -4%
[13]; at 1.2 µM
  growth inhibition: -3%
[13]; at 3.7 µM
  growth inhibition: -2%
[13]; at 11.0 µM
  growth inhibition: 0%
[13]; at 33.0 µM
  growth inhibition: -1%
[13]; at 100.0 µM
  growth inhibition: -2%
[14]; at 1.2 µM
  growth inhibition: -3%
[14]; at 3.7 µM
  growth inhibition: -2%
[14]; at 11.0 µM
  growth inhibition: -3%
[14]; at 33.0 µM
  growth inhibition: -1%
[14]; at 100.0 µM
  growth inhibition: -1%
[15]; [17]
  growth inhibition: -4%
[15]; [18]
  growth inhibition: -9%
[15]; at 50.0 µM
  growth inhibition: 0.35%
[16]; at 1.2 µM
  growth inhibition: -2%
[16]; at 3.7 µM
  growth inhibition: -2%
[16]; at 11.0 µM
  growth inhibition: -1%
[16]; at 33.0 µM
  growth inhibition: -2%
[16]; at 100.0 µM
  growth inhibition: -2%

## O=[N+]([O-])c1cccc2nc3ccccc3c(NCCCN3CCOCC3)c12
[1]; at 1.2 µM
  growth inhibition: 95% (active)
[1]; at 3.7 µM
  growth inhibition: 97% (active)
[1]; at 11.0 µM
  growth inhibition: 98% (active)
[1]; at 33.0 µM
  growth inhibition: 98% (active)
[1]; at 100.0 µM
  growth inhibition: 98% (active)
[2]; at 1.2 µM
  growth inhibition: -8%
[2]; at 3.7 µM
  growth inhibition: 38%
[2]; at 11.0 µM
  growth inhibition: 90% (active)
[2]; at 33.0 µM
  growth inhibition: 97% (active)
[2]; at 100.0 µM
  growth inhibition: 98% (active)
[3]; at 1.2 µM
  growth inhibition: 19%
[3]; at 3.7 µM
  growth inhibition: 46%
[3]; at 11.0 µM
  growth inhibition: 76% (active)
[3]; at 33.0 µM
  growth inhibition: 92% (active)
[3]; at 100.0 µM
  growth inhibition: 96% (active)
[4]; at 1.2 µM
  growth inhibition: 16%
[4]; at 3.7 µM
  growth inhibition: 43%
[4]; at 11.0 µM
  growth inhibition: 91% (active)
[4]; at 33.0 µM
  growth inhibition: 97% (active)
[4]; at 100.0 µM
  growth inhibition: 98% (active)
[5]; at 1.2 µM
  growth inhibition: 89% (active)
[5]; at 3.7 µM
  growth inhibition: 94% (active)
[5]; [17]
  growth inhibition: 85% (active)
[5]; at 11.0 µM
  growth inhibition: 96% (active)
[5]; at 33.0 µM
  growth inhibition: 97% (active)
[5]; [18]
  growth inhibition: 97% (active)
[5]; at 50.0 µM
  growth inhibition: 96% (active)
[5]; at 100.0 µM
  growth inhibition: 98% (active)
[6]; at 1.2 µM
  growth inhibition: 90% (active)
[6]; at 3.7 µM
  growth inhibition: 97% (active)
[6]; [17]
  growth inhibition: 91% (active)
[6]; at 11.0 µM
  growth inhibition: 98% (active)
[6]; at 33.0 µM
  growth inhibition: 99% (active)
[6]; [18]
  growth inhibition: 99% (active)
[6]; at 50.0 µM
  growth inhibition: 97.3% (active)
[6]; at 100.0 µM
  growth inhibition: 99% (active)
[7]; at 1.2 µM
  growth inhibition: 98% (active)
[7]; at 3.7 µM
  growth inhibition: 98% (active)
[7]; at 11.0 µM
  growth inhibition: 98% (active)
[7]; at 33.0 µM
  growth inhibition: 98% (active)
[7]; at 100.0 µM
  growth inhibition: 98% (active)
[8]; [17]
  growth inhibition: 92% (active)
[8]; [18]
  growth inhibition: 98% (active)
[8]; at 50.0 µM
  growth inhibition: 96.9% (active)
[9]; at 1.2 µM
  growth inhibition: -7%
[9]; at 3.7 µM
  growth inhibition: 46%
[9]; at 11.0 µM
  growth inhibition: 92% (active)
[9]; at 33.0 µM
  growth inhibition: 96% (active)
[9]; at 100.0 µM
  growth inhibition: 99% (active)
[10]; [17]
  growth inhibition: 98% (active)
[10]; [18]
  growth inhibition: 99% (active)
[10]; at 50.0 µM
  growth inhibition: 98.4% (active)
[11]; at 1.2 µM
  growth inhibition: -14%
[11]; at 3.7 µM
  growth inhibition: 0%
[11]; [17]
  growth inhibition: 0%
[11]; at 11.0 µM
  growth inhibition: 53%
[11]; at 33.0 µM
  growth inhibition: 93% (active)
[11]; [18]
  growth inhibition: 97% (active)
[11]; at 50.0 µM
  growth inhibition: 90.1% (active)
[11]; at 100.0 µM
  growth inhibition: 98% (active)
[12]; at 1.2 µM
  growth inhibition: -1%
[12]; at 3.7 µM
  growth inhibition: 19%
[12]; at 11.0 µM
  growth inhibition: 76% (active)
[12]; at 33.0 µM
  growth inhibition: 96% (active)
[12]; at 100.0 µM
  growth inhibition: 98% (active)
[13]; at 1.2 µM
  growth inhibition: 16%
[13]; at 3.7 µM
  growth inhibition: 54%
[13]; at 11.0 µM
  growth inhibition: 94% (active)
[13]; at 33.0 µM
  growth inhibition: 98% (active)
[13]; at 100.0 µM
  growth inhibition: 99% (active)
[14]; at 1.2 µM
  growth inhibition: 91% (active)
[14]; at 3.7 µM
  growth inhibition: 94% (active)
[14]; at 11.0 µM
  growth inhibition: 96% (active)
[14]; at 33.0 µM
  growth inhibition: 97% (active)
[14]; at 100.0 µM
  growth inhibition: 98% (active)
[15]; [17]
  growth inhibition: 95% (active)
[15]; [18]
  growth inhibition: 98% (active)
[15]; at 50.0 µM
  growth inhibition: 98.2% (active)
[16]; at 1.2 µM
  growth inhibition: 96% (active)
[16]; at 3.7 µM
  growth inhibition: 96% (active)
[16]; at 11.0 µM
  growth inhibition: 97% (active)
[16]; at 33.0 µM
  growth inhibition: 97% (active)
[16]; at 100.0 µM
  growth inhibition: 99% (active)
